Laboratory results published in PubChem BioAssay AID1159580 (chemical genetic matrix, 2015).
“And” between values parts separate entries of the source, which are not always exact repeats. Equal values may be shown once. The whole screen tested about 5,500 compounds, of which about 2,000 (36%) were called active. Not shown: some 18% with an inconclusive outcome. Cut-off read from the data, not from the text of the source: active = normalized growth mostly below about 0.91 (no sharp cut-off); inconclusive = no clear call, values can overlap the other calls; inactive = mostly above about 0.92. This is one part of the list.

Assay: chemical genetic growth profiling, strain panel (AID 1159580);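 note: tested at 20 µM; growth read once vehicle control cultures reached saturation at 30 °C; 1 = growth at the plate median or of vehicle wells; lower values mean less growth of the strain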
Conditions: S. cerevisiae deletion strains, growth OD

Measured: normalized growth

COc1ccc(NS(=O)(=O)c2ccc(N)cc2)nn1
inactive: locus YAL013W, strain DEP1, hits give low values 1.01 | locus YAL021C, strain ccr4, hits give low values 0.989 | locus YAL026C, strain drs2, hits give low values 1 | locus YAL030W, strain snc1, hits give low values 0.996 | locus YBL061C, strain skt5, hits give low values 0.992 | locus YBR009C, strain hhf1, hits give low values 0.978 | locus YBR021W, strain FUR4, hits give low values 1.02 | locus YBR023C, strain chs3, hits give low values 1.01 | locus YBR171W, strain sec66, hits give low values 0.999 | locus YBR229C, strain ROT2, hits give low values 1.02 | locus YBR231C, strain swc5, hits give low values 1 | locus YBR279W, strain paf1, hits give low values 1 | locus YCL011C, strain gbp2, hits give low values 1.01 | locus YCL016C, strain dcc1, hits give low values 0.996 | locus YCL029C, strain bik1, hits give low values 0.996 | locus YCL069W, strain vba3, hits give low values 0.992 | locus YCR088W, strain abp1, hits give low values 1 | locus YDL005C, strain med2, hits give low values 0.998 | locus YDL035C, strain GPR1, hits give low values 1.02 | locus YDL040C, strain nat1, hits give low values 1 | locus YDL074C, strain BRE1, hits give low values 1.04 | locus YDL101C, strain DUN1, hits give low values 1.03 | locus YDL134C, strain PPH21, hits give low values 1.01 | locus YDL185W, strain tfp1, hits give low values 0.996 | locus YDL192W, strain arf1, hits give low values 0.99 | locus YDR001C, strain nth1, hits give low values 1.01 | locus YDR069C, strain doa4, hits give low values 1 | locus YDR101C, strain arx1, hits give low values 1 | locus YDR137W, strain rgp1, hits give low values 1 | locus YDR150W, strain NUM1, hits give low values 1.02 | locus YDR159W, strain sac3, hits give low values 0.907 | locus YDR162C, strain NBP2, hits give low values 1.01 | locus YDR195W, strain ref2 1 | locus YDR297W, strain sur2, hits give low values 0.989 | locus YDR318W, strain mcm21, hits give low values 0.988 | locus YDR334W, strain swr1, hits give low values 1.01 | locus YDR335W, strain msn5, hits give low values 1 | locus YDR388W, hits give low values 0.993 | locus YDR392W, strain spt3, hits give low values 0.881 | locus YDR502C, strain sam2, hits give low values 0.983 | locus YEL003W, strain gim4, hits give low values 1.02 | locus YEL037C, strain rad23, hits give low values 0.995 | locus YEL061C, strain CIN8 (second series), hits give low values 1.01 | locus YEL061C, strain CIN8, hits give low values 1.02 | locus YER015W, strain faa2, hits give low values 1.01 | locus YER016W, strain bim1, hits give low values 0.988 | locus YER110C, hits give low values 0.992 | locus YER111C, strain swi4, hits give low values 0.995 | locus YER155C, strain BEM2 (second series), hits give low values 0.962 | locus YER155C, strain BEM2, hits give low values 1 | locus YER167W, strain BCK2, hits give low values 1.01 | locus YFR010W, strain ubp6, hits give low values 1 | locus YGL078C, strain dbp3, hits give low values 0.986 | locus YGL086W, strain mad1, hits give low values 0.995 | locus YGL167C, strain pmr1, hits give low values 0.999 | locus YGL173C, strain kem1, hits give low values 1 | locus YGL227W, strain vid30, hits give low values 1 | locus YGL240W, strain doc1, hits give low values 0.987 | locus YGL248W, strain PDE1, hits give low values 1.03 | locus YGL253W, strain hxk2, hits give low values 1.01 | locus YGR135W, strain pre9, hits give low values 0.982 | locus YGR252W, strain gcn5, hits give low values 0.953 | locus YHR013C, strain ard1, hits give low values 0.987 | locus YHR027C, strain rpn1, hits give low values 0.999 | locus YHR030C, strain SLT2, hits give low values 1.02 and 0.989 | locus YHR079C, strain IRE1 (second series), hits give low values 0.998 | locus YHR079C, strain IRE1, hits give low values 0.995 | locus YHR094C, strain hxt1, hits give low values 0.984 | locus YHR129C, strain ARP1, hits give low values 1.01 | locus YHR142W, strain chs7, hits give low values 1 | locus YHR200W, strain rpn10, hits give low values 0.999 | locus YIL066C, strain RNR3, hits give low values 1.03 | locus YIL073C, strain SPO22, hits give low values 0.965 | locus YIL125W, strain kgd1, hits give low values 0.996 | locus YIR030C, strain dcg1, hits give low values 0.99 | locus YJL092W, strain hpr5, hits give low values 1 | locus YJL095W, strain BCK1 (second series), hits give low values 1 | locus YJL095W, strain BCK1, hits give low values 1.05 and 1.01 | locus YJL115W, strain asf1, hits give low values 0.996 | locus YJL129C, strain trk1, hits give low values 1 | locus YJL134W, strain LCB3, hits give low values 1.01 | locus YJL154C, strain vps35, hits give low values 0.997 | locus YJL164C, strain tpk1, hits give low values 0.985 | locus YJL166W, strain qcr8, hits give low values 1.02 | locus YJL168C, strain set2, hits give low values 0.996 | locus YJL187C, strain SWE1 (second series), hits give low values 1.03 | locus YJR043C, strain POL32, hits give low values 1.01 | locus YJR066W, strain TOR1, hits give low values 0.934
